TGFb inhibitor – TGF-b pathway inhibition. HepG2 CAGA-GFP TGF-b/SMAD3 reporter, GFP fluorescence, 18 h; TGF-beta stimulated, 500 pg/mL final. Potency, µM (series often up to 46.1 µM), for the others: top-dose activity, negative = inhibition, usual class: inhibitors. actives 1.2% (n = 410,000). AID 588855; note: % is set by controls: 0 for no effect and ±100 for the full control effect; nearly all actives have a fitted effect of over 65% in size
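Inhibition of TGF-beta-driven CAGA-GFP reporter expression in HEPG2 cells is measured by cellular GFP fluorescence after 18 h stimulation with 500 pg/mL recombinant TGF-beta in 1% FBS medium at 37 degrees C.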
HepG2 viability – HepG2 cytotoxicity, counter-screen for TGF-b inhibitors. HepG2 CAGA-GFP viability, ATP luminescence, 18 h. Potency, µM (highest dose often 46.1 µM), for the others: top-dose activity change, negative = cytotoxicity, most hits filed as cytotoxic. actives 0.76% (n = 410,000)
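HepG2 CAGA-GFP cells (1000/well, DMEM with 1% FBS) received compound, then TGF-beta at 500 pg/mL final, and were incubated 18 hours at 37 degrees C. Viability was read by CellTiter-Glo luminescence. Media-only wells were set as complete cell-killing and DMSO as no toxicity.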
ATXN2 expr inh – inhibitors of ATXN2 expression; HEK-293 ATXN2-luciferase reporter, luminescence, 24 h; Potency, µM (doses to about 57 µM), inactives show at the highest dose activity change, negative = inhibition, actives largely listed as inhibitors; actives 0.72% (n = 360,000); AID 1745845; note: % is set by controls: 0 for no effect and ±100 for the full control effect; nearly all actives have a fitted effect of over 55% in size
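qHTS (up to 57 uM final) was run with 24 h compound exposure of reporter cells at 37 °C. Each well was multiplexed: SteadyGlo luminescence measured ATXN2-luciferase expression after a fluorogenic Gly-Phe-AFC viability readout (25 uM final).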
KB-V1 cytotox – KB-V1 MDR subline cytotoxicity. KB-V1 MDR cells viability, CellTiter-Glo, 72 h. Potency, µM (titrated, usually from 46.1 µM), usual class: cytotoxic. actives 3.4% (n = 400,000). AID 1347076; note: % is set by controls: 0 for no effect and ±100 for the full control effect; nearly all actives have a fitted effect of over 60% in size
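Compound-treated KB-V1 multidrug-resistant cells, 72 h, 37 degrees C; viability by CellTiter-Glo. Fitted qHTS curves give the values.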
S2 tox – reduces viability in counter-screen for ATXN expression inhibitors | S2 cells (HEK-293 line with an ATXN2-luciferase reporter) viability, CellTiter-Fluor protease fluorescence, 24 h | Potency, µM (series often up to 56.7 µM), actives largely listed as cytotoxic | actives 0.49% (n = 400,000); note: nearly all actives have a fitted effect of over 40% in size
KB-3-1 tox – KB-3-1 parental cell cytotoxicity; actives 1.4% (n = 400,000); KB-3-1 viability, CellTiter-Glo ATP luminescence, 72 h; Potency, µM (series often up to 46.1 µM), most hits filed as cytotoxic; note: % is set by controls: 0 for no effect and ±100 for the full control effect; nearly all actives have a fitted effect of over 60% in size
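Parental KB-3-1 adenocarcinoma cells in phenol-red-free DMEM with 10% FBS were pin-treated with compounds at several concentrations, incubated 72 h at 37 °C, and viability read by CellTiter-Glo luminescence; concentration-effect curves were fitted after normalization.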
Numbers without * were called inactive; i = inactive; ? = inconclusive; . = no result given. An excerpt weighted towards active compounds, which were near 5.9% of everything screened. Calls come from the whole dose curve; as a rule, active = well fitted curve in the direction sought with a large enough effect; inconclusive = small, poorly fitted or top-dose-only effect, or another doubt; inactive = no such curve, though single readings can be large; an effect the other way counts as inactive or inconclusive. Potency is the fitted concentration of half-maximal effect.

SMILES | TGFb inhibitor | HepG2 viability | ATXN2 expr inh | KB-V1 cytotox | S2 tox | KB-3-1 tox
O=C(Nc1ccc(Br)cc1F)N1CCC(CN2CCCC2)CC1 | -32% | -19% | . | . | . | .
O=S(=O)(c1ccccc1)N1CCC(n2cnc3ccccc32)CC1 | 11% | -11% | -11% | ? | i | i
c1ccc(NC(c2ccccc2)c2ccncc2)cc1 (stereo not given) | -7% | 3% | -13% | i | i | ?
CCC(Sc1nc(C)cc(C)n1)C(=O)NC1=NN=C(c2ccc(C)cc2)CS1 (stereo not given) | ? | -31% | -28% | i | ? | i
Cc1ccccc1N1C(=O)[C@@H]2Cc3ccccc3CN2C1=O | -20% | -8% | -7% | 16µM* | i | i
O=C(Nc1ccc(F)cc1F)c1cccc(C(=O)Nc2ccc(F)cc2F)n1 | -8% | -25% | 2.5µM* | . | 4.5µM* | .
COc1cc(C(C[N+](=O)[O-])c2c(N)n(C)c(=O)n(C)c2=O)ccc1O (stereo not given) | ? | -41% | ? | ? | ? | ?
O=C(CSc1ccc(-c2ccco2)nn1)NCc1ccc(F)cc1 | -23% | 2% | 10% | i | i | i
Cc1ccc(S(=O)(=O)N2CCN(C(=O)Cc3ccc4c(c3)OCCO4)CC2)cc1C | 6% | -10% | -24% | 4.1µM* | i | i
COc1ccccc1CNC(=O)CCc1c(C)nn(-c2ccc(N3CCCCC3)nn2)c1C | -9% | -2% | . | . | . | .
N#CC1=C(N)NC(=S)C(C(N)=O)C1c1ccccc1F (stereo not given) | 0% | -16% | -31% | i | i | i
Cc1ccc(C(=O)N2CCN(c3ccc(C(F)(F)F)cn3)CC2)o1 | -6% | -23% | -15% | 21µM* | i | ?
O=S(=O)(c1ccc(Oc2ccc(Cl)cc2)nc1)N1CCOCC1 | -10% | -9% | -24% | i | i | i
O=[N+]([O-])c1cc(C(F)(F)F)cc([N+](=O)[O-])c1NCc1cccnc1 | ? | -50% | -12% | i | i | i
CC(C)c1ccc(S(=O)(=O)Nc2ccc(SC(F)F)cc2)cc1 | ? | -53% | -26% | ? | ? | i
COc1ccccc1-c1cc(C(=O)Nc2cc(C)nn2-c2ccccc2)no1 | -6% | -44% | -15% | 6.5µM* | ? | 5.2µM*
Cc1ccc(SCCNC(=O)c2ccc([N+](=O)[O-])c(C)c2)cc1 | -11% | -15% | -3% | i | i | i
Cc1ccc(-c2nc(SCC(=O)Nc3cc(S(=O)(=O)N4CCCCC4)ccc3Cl)n[nH]2)cc1 | 0% | -4% | -20% | 16µM* | ? | ?
C[C@H](O)[C@@H]1CN2CCc3c([nH]c4ccc(-c5ccc6c(c5)OCO6)cc34)[C@@H]2C[C@@H]1N(C)C(=O)Nc1ccc(F)cc1 | ? | 13µM* | ? | ? | 32µM* | 5.8µM*
Cc1ccc(CNc2nc(CN3CCNC(=O)C3)nc3ccccc23)o1 | . | . | . | . | i | .
CC(C)C(NS(C)(=O)=O)c1nnc2n1CCN(Cc1ccc(C#CC(C)(C)O)cc1)CC2 (stereo not given) | . | . | . | . | i | .
CCOc1ccc(-c2n[nH]c(C)c2Oc2ccc(OC)cc2)c(O)c1 | ? | 13µM* | -21% | i | i | i
COc1ccc(CNC(=O)c2cc3sccc3n2C)cc1 | . | 1% | . | . | . | .
COCCCNc1ncnc2sc(C(=O)N3CCOCC3)c(C)c12 | . | . | . | . | i | .
CC1(C(=O)NCCC(F)(F)F)Cc2c(-c3ccccc3)ccnc2O1 (stereo not given) | 16% | -18% | -13% | 21µM* | i | ?
SMILES | TGFb inhibitor | HepG2 viability | ATXN2 expr inh | KB-V1 cytotox | S2 tox | KB-3-1 tox
Cc1nnc(N/N=C/c2cccc(OCc3ccc(Cl)c(Cl)c3)c2)n1N | 22µM* | -104% | 11% | ? | ? | i
COc1ccc(CNc2nc3ccccc3n2CCN2CCCCC2)c(OC)c1 | ? | -44% | -23% | 18µM* | ? | i
Cc1ccccc1-n1ncc2c(SCC(=O)NC3CCCC3)ncnc21 | ? | -2% | -15% | ? | i | i
CC(c1cccs1)N(Cc1ccco1)C(=O)Nc1ccc(Cl)c(Cl)c1 (stereo not given) | ? | 4% | ? | 16µM* | i | i
CCN(CC)CCNc1cc(C)nc2c1C(=O)C(=O)C=C2N1CCCCC1 | 6.3µM* | -30% | . | ? | 14µM* | i
Cc1ccc(NC(=O)CCn2cccn2)cc1Cl | 22% | -13% | 20% | i | i | i
CCOc1cc(CNc2ccc(O)cc2)ccc1OCc1ccc(Cl)cc1Cl | ? | -25% | -11% | ? | i | i
CC(=C\c1ccco1)/C=C(\C#N)C(=O)NCCc1c[nH]c2ccccc12 | -20% | -36% | -6% | 23µM* | i | i
CCc1ccc(S(=O)(=O)c2cn(C)c3cc(N4CCCCC4C)c(F)cc3c2=O)cc1 (stereo not given) | 15% | -5% | . | i | . | i
CCn1ncc(C2=NOC(C(=O)Nc3cnn(C45CC6CC(CC(C6)C4)C5)c3)C2)c1C (stereo not given) | -13% | 6% | 28µM* | 3.3µM* | ? | ?
O=S(=O)(NCCc1cn(S(=O)(=O)c2ccccc2)c2ccccc12)c1ccccc1 | -4% | 4% | . | . | . | .
COc1ccc(OCCN2CCC(C(=O)NC(c3ccccc3)c3ccc4ccccc4n3)CC2)cc1 (stereo not given) | ? | 6.3µM* | 0% | i | ? | ?
COc1ccc(C)cc1NC(=O)c1sc2nc(C)nc(N3CCOCC3)c2c1C | 4% | 0% | -11% | i | i | i
COc1ccc(C)cc1NC(=O)Cn1nc(N2CCN(c3ccccc3OC)CC2)ccc1=O | -13% | -28% | -29% | i | i | i
O=C(Nc1cccn(Cc2c(Cl)cccc2Cl)c1=O)c1c(Cl)cccc1Cl | ? | -4% | -23% | 3.7µM* | i | 21µM*
CC(C)CNC(=O)COC(=O)c1c2c(nc3ccccc13)/C(=C\c1cccs1)CC2 | -13% | -31% | 21% | ? | . | i
CC1CCN(c2nc3ccc(C(=O)O)cc3s2)CC1 | -4% | 5% | 2.2µM* | i | i | i
Cc1cccc(NC(=O)c2oc(=O)c3ccccc3c2-c2ccccc2)c1C | -13% | -8% | -23% | 10µM* | i | i
COc1ccc(-c2csc(NC(=O)c3ccco3)n2)cc1 | 0% | -39% | 46% | i | i | i
Cc1ccc(Cn2nnc(C(=O)Nc3cccc(C)c3C)c2N)cc1 | -7% | 0% | -12% | 15µM* | i | i
CC(C)[C@H](O)C(=O)N[C@@H](C)C(=O)N[C@@H]1C(=O)N(C)CCc2ccccc21 | . | . | 23% | . | . | .

Compound activity as filed in PubChem BioAssay.
